# Shown is part of a subset that was picked to be rich in the strongest signals.
# B1: CBM13 2a (Mycobacterium tuberculosum), P64849 (protein)
# chain: DGPVQLKSRLGDVCLDAPSGSWFSPLVINPCNGTDFQRWNLTDDRQVESVAFPGECVNIGNALWARLQPCVNWISQHWTVQPDGLVKSDLDACLTVLGGPDPGTWVSTRWCDPNAPDQQWDSVPLEHHHHHH
# How the values were obtained:
# Assay in all cases: glycan array binding signal (z-score within array); higher = stronger binding
# Conditions in all cases: glycan notation: IUPAC condensed, linker removed
# Fuc(a1-2)Gal(b1-4)GlcNAc = molecular target: Fuc(a1-2)Gal(b1-4)GlcNAc
# How it was run: (§1)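 Glycan array data were curated from 3228 arrays in the Consortium for Functional Glycomics database and kept only where the protein sequence was available. Glycan names were converted to IUPAC-condensed notation, and columns mapping to the same glycan were averaged. The binding signal is a within-array Z-score, averaged across arrays of the same protein sequence at different concentrations or buffers and across linkers. Negative Z-scores can be read as non-binding.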
# [1] = molecular target: Fuc(a1-2)Gal(b1-4)GlcNAc(b1-2)Man(a1-3)[Fuc(a1-2)Gal(b1-4)GlcNAc(b1-2)Man(a1-6)]Man(b1-4)GlcNAc(b1-4)[Fuc(a1-6)]GlcNAc
# How it was run: as §1
# [2] = molecular target: Fuc(a1-2)Gal(b1-4)GlcNAc(b1-3)Gal(b1-4)GlcNAc
# How it was run: as §1
# Fuc(a1-2)[Gal(a1-3)]Gal = molecular target: Fuc(a1-2)[Gal(a1-3)]Gal
# How it was run: as §1
# [3] = molecular target: Fuc(a1-2)[GalNAc(a1-3)]Gal(b1-4)GlcNAc(b1-6)GalNAc
# How it was run: as §1
# [4] = molecular target: Fuc(a1-2)[GalNAc(a1-3)]Gal(b1-4)[Fuc(a1-3)]GlcNAc
# How it was run: as §1
# [5] = molecular target: Fuc(a1-3)[GalNAc(b1-4)]GlcNAc
# How it was run: as §1
# [6] = molecular target: Gal(a1-3)Gal(b1-3)GlcNAc(b1-3)GalNAc
# How it was run: as §1
# [7] = molecular target: Gal(a1-3)Gal(b1-3)GlcNAc(b1-6)GalNAc
# How it was run: as §1
# [8] = molecular target: Gal(a1-3)Gal(b1-4)GlcNAc(b1-2)Man(a1-3)[Gal(a1-3)Gal(b1-4)GlcNAc(b1-2)Man(a1-6)]Man(b1-4)GlcNAc(b1-4)GlcNAc
# How it was run: as §1
# [9] = molecular target: Gal(a1-4)Gal(b1-4)GlcNAc(b1-3)Gal(b1-4)Glc
# How it was run: as §1
# Gal(b1-3)Gal(b1-4)GlcNAc = molecular target: Gal(b1-3)Gal(b1-4)GlcNAc
# How it was run: as §1
# [10] = molecular target: Gal(b1-3)GalNAc(b1-4)Gal(b1-4)Glc
# How it was run: as §1
# [11] = molecular target: Gal(b1-3)GlcNAc(b1-2)Man(a1-3)[GlcNAc(b1-4)][Gal(b1-3)GlcNAc(b1-2)Man(a1-6)]Man(b1-4)GlcNAc(b1-4)GlcNAc
# How it was run: as §1
# [12] = molecular target: Gal(b1-3)GlcNAc(b1-6)Gal(b1-4)GlcNAc
# How it was run: as §1
# [13] = molecular target: Gal(b1-3)[Fuc(a1-4)]GlcNAc(b1-3)Gal(b1-4)[Fuc(a1-3)]GlcNAc
# How it was run: as §1
# [14] = molecular target: Gal(b1-4)GalNAc(b1-3)[Fuc(a1-2)]Gal(b1-4)GlcNAc
# How it was run: as §1
# [15] = molecular target: Gal(b1-4)GlcNAc(b1-2)Man(a1-3)[Gal(b1-4)GlcNAc(b1-2)Man(a1-6)]Man(b1-4)GlcNAc(b1-4)[Fuc(a1-6)]GlcNAc
# How it was run: as §1
# [16] = molecular target: Gal(b1-4)GlcNAc(b1-3)Gal(b1-3)GlcNAc
# How it was run: as §1
# [17] = molecular target: Gal(b1-4)GlcNAc(b1-3)Gal(b1-4)GlcNAc(b1-2)Man(a1-3)[Gal(b1-4)GlcNAc(b1-3)Gal(b1-4)GlcNAc(b1-2)Man(a1-6)]Man(b1-4)GlcNAc(b1-4)GlcNAc
# How it was run: as §1
# [18] = molecular target: Gal(b1-4)GlcNAc(b1-3)Gal(b1-4)GlcNAc(b1-3)Gal(b1-4)GlcNAc(b1-2)Man(a1-3)[Gal(b1-4)GlcNAc(b1-3)Gal(b1-4)GlcNAc(b1-3)Gal(b1-4)GlcNAc(b1-2)Man(a1-6)]Man(b1-4)GlcNAc(b1-4)GlcNAc
# How it was run: as §1
# [19] = molecular target: Gal(b1-4)GlcNAc(b1-3)Gal(b1-4)GlcNAc(b1-3)GalNAc
# How it was run: as §1
# [20] = molecular target: Gal(b1-4)GlcNAc(b1-3)Gal(b1-4)GlcNAc(b1-3)[Gal(b1-4)GlcNAc(b1-3)Gal(b1-4)GlcNAc(b1-6)]GalNAc
# How it was run: as §1
# [21] = molecular target: Gal(b1-4)GlcNAc(b1-3)Gal(b1-4)GlcNAc(b1-6)[Gal(b1-3)]GalNAc
# How it was run: as §1
# Gal4S(b1-4)GlcNAc = molecular target: Gal4S(b1-4)GlcNAc
# How it was run: as §1
# Gal6P(b1-4)GlcNAc = molecular target: Gal6P(b1-4)GlcNAc
# How it was run: as §1
# GalNAc(b1-3)GalNAc = molecular target: GalNAc(b1-3)GalNAc
# How it was run: as §1
# GalNAc(b1-6)GalNAc = molecular target: GalNAc(b1-6)GalNAc
# How it was run: as §1
# [22] = molecular target: GlcNAc(b1-2)[GlcNAc(b1-4)]Man(a1-3)[GlcNAc(b1-4)][GlcNAc(b1-2)[GlcNAc(b1-6)]Man(a1-6)]Man(b1-4)GlcNAc(b1-4)[Fuc(a1-6)]GlcNAc
# How it was run: as §1
# [23] = molecular target: GlcNAc(b1-2)[GlcNAc(b1-6)]Man(a1-6)[GlcNAc(b1-2)Man(a1-3)]Man(b1-4)GlcNAc(b1-4)GlcNAc
# How it was run: as §1
# [24] = molecular target: GlcNAc(b1-3)Gal(b1-4)GlcNAc(b1-3)Gal(b1-4)GlcNAc(b1-3)Gal(b1-4)GlcNAc(b1-3)Gal(b1-4)GlcNAc(b1-2)Man(a1-3)[GlcNAc(b1-3)Gal(b1-4)GlcNAc(b1-3)Gal(b1-4)GlcNAc(b1-3)Gal(b1-4)GlcNAc(b1-3)Gal(b1-4)GlcNAc(b1-2)Man(a1-6)]Man(b1-4)GlcNAc(b1-4)[Fuc(a1-6)]GlcNAc
# How it was run: as §1
# [25] = molecular target: GlcNAc(b1-4)Gal(b1-4)GlcNAc
# How it was run: as §1
# [26] = molecular target: GlcNAc(b1-4)GlcNAc(b1-4)GlcNAc(b1-4)GlcNAc(b1-4)GlcNAc
# How it was run: as §1
# [27] = molecular target: GlcNAc6S(b1-3)Gal(b1-4)GlcNAc
# How it was run: as §1
# [28] = molecular target: Man(a1-2)Man(a1-3)[Man(a1-2)Man(a1-6)]Man(a1-6)[Man(a1-2)Man(a1-2)Man(a1-3)]Man
# How it was run: as §1
# [29] = molecular target: Man(a1-3)[Man(a1-6)]Man(a1-6)[Man(a1-2)Man(a1-3)]Man(b1-4)GlcNAc(b1-4)GlcNAc
# How it was run: as §1
# [30] = molecular target: Neu5Ac(a2-3)Gal(b1-3)GalNAc6S
# How it was run: as §1
# [31] = molecular target: Neu5Ac(a2-3)Gal(b1-3)GlcNAc(b1-2)Man(a1-3)[GlcNAc(b1-4)][Neu5Ac(a2-3)Gal(b1-3)GlcNAc(b1-2)Man(a1-6)]Man(b1-4)GlcNAc(b1-4)GlcNAc
# How it was run: as §1
# [32] = molecular target: Neu5Ac(a2-3)Gal(b1-3)[Neu5Ac(a2-6)]GlcNAc(b1-3)[Fuc(a1-3)[Gal(b1-4)]GlcNAc(b1-6)]Gal(b1-4)Glc
# How it was run: as §1
# [33] = molecular target: Neu5Ac(a2-3)Gal(b1-4)GlcNAc(b1-2)[Neu5Ac(a2-3)Gal(b1-4)GlcNAc(b1-2)]Man(a1-6)[Neu5Ac(a2-3)Gal(b1-4)GlcNAc(b1-2)Man(a1-3)][GlcNAc(b1-4)]Man(b1-4)GlcNAc(b1-4)GlcNAc
# How it was run: as §1
# [34] = molecular target: Neu5Ac(a2-3)Gal(b1-4)GlcNAc(b1-2)[Neu5Ac(a2-3)Gal(b1-4)GlcNAc(b1-6)]Man(a1-6)[Neu5Ac(a2-3)Gal(b1-4)GlcNAc(b1-2)Man(a1-3)]Man(b1-4)GlcNAc(b1-4)GlcNAc
# How it was run: as §1
# [35] = molecular target: Neu5Ac(a2-3)Gal(b1-4)GlcNAc(b1-3)Gal(b1-4)GlcNAc
# How it was run: as §1
# [36] = molecular target: Neu5Ac(a2-3)Gal(b1-4)GlcNAc(b1-3)Gal(b1-4)GlcNAc(b1-2)Man(a1-3)[Neu5Ac(a2-3)Gal(b1-4)GlcNAc(b1-3)Gal(b1-4)GlcNAc(b1-2)Man(a1-6)]Man(b1-4)GlcNAc(b1-4)GlcNAc
# How it was run: as §1
# [37] = molecular target: Neu5Ac(a2-3)Gal(b1-4)GlcNAc(b1-3)Gal(b1-4)GlcNAc(b1-3)Gal(b1-4)GlcNAc(b1-2)Man(a1-3)[Neu5Ac(a2-3)Gal(b1-4)GlcNAc(b1-3)Gal(b1-4)GlcNAc(b1-3)Gal(b1-4)GlcNAc(b1-2)Man(a1-6)]GalNAc
# How it was run: as §1
# [38] = molecular target: Neu5Ac(a2-3)Gal6S(b1-4)[Fuc(a1-3)]GlcNAc
# How it was run: as §1
# [39] = molecular target: Neu5Ac(a2-3)[GalNAc(b1-4)]Gal(b1-4)GlcNAc(b1-3)GalNAc
# How it was run: as §1
# [40] = molecular target: Neu5Ac(a2-6)Gal(b1-4)GlcNAc(b1-2)Man(a1-3)Man(b1-4)GlcNAc(b1-4)GlcNAc
# How it was run: as §1
# [41] = molecular target: Neu5Ac(a2-6)Gal(b1-4)GlcNAc(b1-3)Gal(b1-4)GlcNAc(b1-3)Gal(b1-4)GlcNAc(b1-2)Man(a1-3)[Neu5Ac(a2-6)Gal(b1-4)GlcNAc(b1-3)Gal(b1-4)GlcNAc(b1-3)Gal(b1-4)GlcNAc(b1-2)Man(a1-6)]GalNAc
# How it was run: as §1
# [42] = molecular target: Neu5Ac(a2-6)Gal(b1-4)GlcNAc(b1-3)Gal(b1-4)GlcNAc(b1-3)[Neu5Ac(a2-6)Gal(b1-4)GlcNAc(b1-3)Gal(b1-4)GlcNAc(b1-6)]GalNAc
# How it was run: as §1
# [43] = molecular target: Neu5Ac(a2-8)Neu5Ac(a2-3)Gal(b1-4)Glc
# How it was run: as §1
binder,measurement,setting,value
B1,glycan array binding signal (z-score),Fuc(a1-2)Gal(b1-4)GlcNAc,-0.294
same,glycan array binding signal (z-score),[1],0.023
same,glycan array binding signal (z-score),[2],-0.362
same,glycan array binding signal (z-score),Fuc(a1-2)[Gal(a1-3)]Gal,-0.26
same,glycan array binding signal (z-score),[3],-0.303
same,glycan array binding signal (z-score),[4],0.434
same,glycan array binding signal (z-score),[5],-0.31
same,glycan array binding signal (z-score),[6],-0.132
same,glycan array binding signal (z-score),[7],-0.286
same,glycan array binding signal (z-score),[8],-0.178
same,glycan array binding signal (z-score),[9],-0.267
same,glycan array binding signal (z-score),Gal(b1-3)Gal(b1-4)GlcNAc,-0.121
same,glycan array binding signal (z-score),[10],-0.32
same,glycan array binding signal (z-score),[11],-0.203
same,glycan array binding signal (z-score),[12],-0.345
same,glycan array binding signal (z-score),[13],-0.184
same,glycan array binding signal (z-score),[14],-0.335
same,glycan array binding signal (z-score),[15],0.207
same,glycan array binding signal (z-score),[16],-0.187
same,glycan array binding signal (z-score),[17],3.82
same,glycan array binding signal (z-score),[18],3.22
same,glycan array binding signal (z-score),[19],6.08
same,glycan array binding signal (z-score),[20],4.69
same,glycan array binding signal (z-score),[21],5.73
same,glycan array binding signal (z-score),Gal4S(b1-4)GlcNAc,-0.154
same,glycan array binding signal (z-score),Gal6P(b1-4)GlcNAc,-0.708
same,glycan array binding signal (z-score),GalNAc(b1-3)GalNAc,-0.167
same,glycan array binding signal (z-score),GalNAc(b1-6)GalNAc,-0.3
same,glycan array binding signal (z-score),[22],-0.406
same,glycan array binding signal (z-score),[23],0.094
same,glycan array binding signal (z-score),[24],-0.169
same,glycan array binding signal (z-score),[25],-0.553
same,glycan array binding signal (z-score),[26],-0.213
same,glycan array binding signal (z-score),[27],-0.288
same,glycan array binding signal (z-score),[28],-0.338
same,glycan array binding signal (z-score),[29],6.51
same,glycan array binding signal (z-score),[30],-0.262
same,glycan array binding signal (z-score),[31],-0.103
same,glycan array binding signal (z-score),[32],-0.258
same,glycan array binding signal (z-score),[33],-0.048
same,glycan array binding signal (z-score),[34],-0.017
same,glycan array binding signal (z-score),[35],-0.249
same,glycan array binding signal (z-score),[36],7.02
same,glycan array binding signal (z-score),[37],9.05
same,glycan array binding signal (z-score),[38],-0.271
same,glycan array binding signal (z-score),[39],4.49
same,glycan array binding signal (z-score),[40],-0.031
same,glycan array binding signal (z-score),[41],4.67
same,glycan array binding signal (z-score),[42],8.64
same,glycan array binding signal (z-score),[43],-0.117
